These results are taken from PubChem BioAssay (NCI).

About 83,000 compounds went through this panel and 20% of them were active in at least one assay; those are over-represented in the sample as a whole.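 For each line, cells grew in 96-well plates with the test compound present at a single concentration for 48 hours.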 Unmarked numbers belong to inactive results. The source made the active and inactive calls. How the source made its calls: active means growth percent below 10; inactive means the rest.

Holding throughout (assay): NCI-60 one-dose screen, 48 h (100 = growth as untreated, 0 = no growth, -100 = all killed)
Details in all cases: 10 µM unless noted

Assay [1] deals with NCI-H23 lung.
Assay [2] relates to NCI-H226 lung.
Assay [3] relates to NCI-H322M lung.
Assay [4] has as its system HOP-62 NSCLC.
The test system of assay [5] is NCI-H460 lung.
The subject of assay [6] is HOP-92 NSCLC.
Assay [7] concerns NCI-H522 lung.
For assay [8], the system named is A549/ATCC NSCLC.
In assay [9] the test system is 786-0 renal.
The subject of assay [10] is COLO 205 colon.

For `CCc1nc2c(=O)[nH]cnc2o1`, the growth in [1] is 107%; in assay [2], 96.4%; in assay [3], 97.8%; in [4] it was 100%; in assay [5], 105%; in assay [6], 72.2%. Also, the growth is 108% in assay [7], 99.7% in [8], 110% in assay [9] and 110% in assay [10].

In the case of `c1ccc(CNc2c3ccccc3nc3ccccc23)cc1`, the growth in assay [1] was 41.2%; in [2], 51.7%; in assay [3] it was 46.3%; in assay [4], 46%; in [5], 10.3%; in assay [6] it was 25.9%. For the same molecule, the growth in assay [7] was 56.8%; in [8], 28.5%; in assay [9] it was 34.3%; in assay [10], 7.29% (active).

On to `Cc1nnc(-n2c(O)cc(=O)n(-c3ccccc3)c2=S)nc1/C=C/c1ccc(N(C)C)cc1`, for which the growth in assay [1] is 60.9%; in [2] it was 61.2%; in assay [3] it was 50.5%; in assay [4], 39.2%; in assay [5], 62.4%; in [6] it was 43.7%. The growth in [7] was 19.2%; in assay [8], 51.2%; in assay [9], 49.5%; in [10] it was 39.7%.

`C#Cc1ccc(NC(=O)c2ccc(/C=C/C(=O)c3nccn3C)cc2)cc1`: the growth in [1] was -56% (active); in assay [2], -35.3% (active); in [3], -95.4% (active); in assay [4] it was -47% (active); in assay [5], -56.4% (active); in assay [6], -25.4% (active). Moreover, the growth in assay [7] is -26.7% (active); in assay [8], -0.388% (active); in assay [9] it was -79.1% (active); in assay [10], -53.7% (active).

`CC(O)c1cnc(/C=C2\SC(=S)N(Cc3ccccc3)C2=O)s1` (stereo not given): the growth in assay [1] is 99.7%; in assay [2], 90.3%; in assay [3] it was 87.8%; in assay [4], 39%; in assay [5], 96.8%; in assay [6], 43.7%. In addition, the growth in assay [7] was 0.337% (active); in assay [8] it was 66.7%; in [9] it was 59.2%; in assay [10], 35.7%.

As to `COc1cc2c(c(OC)c1OC)C(=O)CC(c1cccc(NC(=O)c3ccc(Br)cc3)c1)O2` (stereo not given), the growth in [1] was 51.2%; in assay [2], 49.2%; in [3] it was 72.5%; in assay [4], 47.2%; in assay [5], 57%; in assay [6], 25.7%. The growth in [7] is 9.27% (active); in [8] it was 48.6%; in [9], 78.1%; in assay [10], 55.5%.

As to `CCN(CC)C(=S)SC(SC(=S)N(CC)CC)C(=O)c1nnn(-c2ccc([N+](=O)[O-])cc2)c1C`, the growth is 98.4% in [1]; 104% in assay [2]; 98.5% in assay [3]; 97.3% in [4]; 73.9% in [5]; 89.5% in [6]. Besides, the growth in assay [7] was 79.5%; in assay [8], 95.9%; in [9], 94.2%; in assay [10], 95.2%.

Turning to `CCn1c(SCC(=O)c2ccc(Br)cc2)nnc1-c1ccncc1`, the growth was 105% in assay [1]; 99% in assay [2]; 110% in [3]; 109% in assay [4]; 108% in assay [5]; 114% in [6]. Moreover, the growth in assay [7] was 96%; in assay [8], 106%; in [9], 114%; in assay [10] it was 114%.

On to `Oc1c(Cl)cc(Cl)c2ccc(Cn3cc(-c4cc(C(F)(F)F)cc(C(F)(F)F)c4)nn3)nc12`, for which the growth in [1] is 77.3%; in assay [2], 82.1%; in [3], 103%; in assay [4] it was 101%; in assay [5], 101%; in assay [6], 24.8%. Further, the growth in assay [7] was -39.4% (active); in [8] it was 95.5%; in assay [9], 97.3%; in assay [10], 66.4%.

`COc1ccccc1NC(=O)Cn1cc(CN2CCN(c3ccnc4cc(Cl)ccc34)CC2)nn1`: the growth in [1] was 89.2%; in assay [2], 84.7%; in [3], 95.1%; in assay [4] it was 86.2%; in assay [5], 96.3%; in [6], 61.8%. The growth in [7] is 86.8%; in [8], 91%; in assay [9], 99%; in [10], 101%.

Regarding `O=C(CCc1nnc(Cn2cnc3nc[nH]c3c2=O)o1)c1nc2ncccc2[nH]1`, the growth is 97.4% in assay [1]; 101% in assay [2]; 92.3% in assay [3]; 97.3% in [4]; 105% in assay [5]; 104% in assay [6]. Besides, the growth in assay [7] is 94.3%; in assay [8] it was 98.1%; in assay [9] it was 93.7%; in [10], 104%.
